Assay results: PubChem BioAssay (EPA / NIEHS)
Where “and” joins values, the source holds several entries; their conditions need not be identical. Equal values may be shown once. Inconclusive results are not listed. Some compounds were tested as several samples or in several runs, with calls that do not always agree. Calls of active or inactive are those of the source. The calls were made as follows, unless noted: active = hit-call score of the fitted dose curve at least 0.9, where 1 is the maximum; inactive = score below 0.9.

Assays:
[1] = read-out: Interleukin-8 (IL8), CXCL8 (gene 3576); test: BSK_3C_IL8: BioMAP Diversity Plus: 3C Assay for Interleukin-8 (IL8) Biomarker Activity (AID 2283020); details: primary human endothelial cells (HUVEC); actives raise or lower the signal
Summary of the method: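 Endothelial primary cells of human umbilical vein origin are dosed with chemical; after 24 h the IL-8 biomarker is measured by ELISA, and concentration–response is fitted in both directions versus DMSO.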

[2] = read-out: Monokine induced gamma interferon (MIG), CXCL9 (gene 4283); test: BSK_3C_MIG: BioMAP Diversity Plus: 3C Assay for Monokine induced gamma interferon (MIG) Biomarker Activity (AID 2283021); details: primary human endothelial cells (HUVEC); actives raise or lower the signal
Summary of the method: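 Endothelial primary cells (human umbilical vein) are dosed with test chemical in the 3C system. MIG levels are measured by ELISA at 24 h and fitted in both directions relative to DMSO.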

[3] = target: human Vitamin D Receptor (VDR), VDR (gene 7421) (UniProt P11473); test: ATG_VDR_TRANS: Attagene TRANS-FACTORIAL HepG2 Assay for human Vitamin D Receptor (VDR) (AID 2283022; active = hit-call score of the fitted dose curve at least 0.9, where 1 is the maximum)
Summary of the method: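 HepG2 cells were transiently transfected with multiple GAL4-UAS reporter units, so signal reflects exogenous chimeric receptor-Gal4 activity. After 24 h compound exposure, reporter mRNA was measured by RT-PCR, fluorescent labelling and capillary electrophoresis, fitted for gain of signal versus DMSO.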

[4] = BSK_3C_SRB: Viability Assessment in the BioMAP Diversity Plus: 3C Assay (AID 2283023); details: primary human endothelial cells (HUVEC);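 also: fitted both ways against DMSO so a hit may be signal rise or drop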
Summary of the method: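 Primary human umbilical vein endothelial cells in the 3C system were read 24 h after compound dosing. Total protein was stained with 0.1% sulforhodamine B after 10% TCA fixation and read at 560 nm, with bidirectional fitting against DMSO as baseline.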

[5] = read-out: Matrix Metallopeptidase 1 (MMP1), MMP1 (gene 4312); test: BSK_BE3C_MMP1: BioMAP Diversity Plus: BE3C Assay for Matrix Metallopeptidase 1 (MMP1) Biomarker Activity (AID 2283024); details: primary human bronchial epithelial cells; actives raise or lower the signal
Summary of the method: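 MMP1 signal, measured by ELISA after a 24 h chemical exposure of human primary bronchial epithelial cells, is analysed with bidirectional fitting using DMSO as negative control.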

[6] = BSK_3C_Vis: BioMAP Diversity Plus: 3C Assay for Morphology Visualization (AID 2283025); details: primary human endothelial cells (HUVEC);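 also: fitted both ways so gain or loss versus DMSO counts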
Summary of the method: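 Morphology read by light microscopy serves as a background control for the multiplexed 3C assay in human umbilical vein endothelial cells, taken 24 h after dosing, with DMSO as the negative control and bidirectional curve fitting.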

[7] = read-out: Pselectin, SELP (gene 6403); test: BSK_4H_Pselectin: BioMAP Diversity Plus: 4H Assay for Pselectin Biomarker Activity (AID 2283026); details: primary human endothelial cells (HUVEC); actives raise or lower the signal
Summary of the method: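 Endothelial primary cells (human umbilical vein) are dosed, incubated 24 h, and assayed for surface P-selectin by ELISA; responses in either direction are fitted relative to the DMSO negative control.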

[8] = BSK_4H_SRB: Viability Assessment in the BioMAP Diversity Plus: 4H Assay (AID 2283027); details: primary human endothelial cells (HUVEC);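 also: cells exposed to compound for 24 h before staining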;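 as to AC50: curves fitted both ways versus DMSO so AC50 may be loss or gain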
Summary of the method: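 Cytotoxicity readout: sulforhodamine B (0.1%) staining of total protein after 10% TCA fixation, measured at 560 nm in human umbilical vein endothelium at 24 h. DMSO set the baseline; fitting was bidirectional.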

[9] = BSK_BE3C_SRB: Viability Assessment in the BioMAP Diversity Plus: BE3C Assay (AID 2283028); details: primary human bronchial epithelial cells
Summary of the method: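 Human primary bronchial epithelial cells were exposed to test chemicals for 24 h. Total protein in parallel cultures was then measured by staining with 0.1% sulforhodamine B after 10% TCA fixation, with absorbance read at 560 nm. Activity was fitted bidirectionally against DMSO.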

[10] = read-out: Thrombomodulin, THBD (gene 7056); test: BSK_3C_Thrombomodulin: BioMAP Diversity Plus: 3C Assay for Thrombomodulin Biomarker Activity (AID 2283029); details: primary human endothelial cells (HUVEC); actives raise or lower the signal
Summary of the method: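 Endothelial cells from umbilical vein are dosed with test chemical and incubated 24 h. Thrombomodulin is then quantified by ELISA, with DMSO serving as negative control and activity baseline.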

[11] = read-out: Urokinase-type plasminogen activator receptor (uPAR), PLAUR (gene 5329); test: BSK_4H_uPAR: BioMAP Diversity Plus: 4H Assay for Urokinase-type plasminogen activator receptor (uPAR) Biomarker Activity (AID 2283030); details: primary human endothelial cells (HUVEC); actives raise or lower the signal
Summary of the method: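 Primary human umbilical vein endothelial cells were exposed to chemical for 24 h before cell-surface uPAR was quantified by ELISA. Activity was fitted bidirectionally against the DMSO negative control baseline.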

[12] = read-out: Vascular endothelial growth factor receptor 2 (Homo sapiens) (UniProt P35968); test: BSK_4H_VEGFRII: BioMAP Diversity Plus: 4H Assay for Vascular endothelial growth factor receptor 2 (VEGFR2) Biomarker Activity (AID 2283031); details: primary human endothelial cells (HUVEC); actives raise or lower the signal
Summary of the method: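 Primary human umbilical vein endothelial cells in the BioMAP 4H system were dosed with test chemical, and 24 h later VEGFRII was measured by ELISA. Activity was fitted bidirectionally against DMSO as negative control and baseline.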

[13] = read-out: Human Leukocyte Antigen - DR isotype (HLADR), HLA-DRA (gene 3122); test: BSK_BE3C_HLADR: BioMAP Diversity Plus: BE3C Assay for Human Leukocyte Antigen - DR isotype (HLADR) Biomarker Activity (AID 2283032); details: primary human bronchial epithelial cells; actives raise or lower the signal
Summary of the method: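 Chemicals are dosed onto BE3C bronchial epithelial cultures of human origin and left 24 h. HLA-DR is then measured by ELISA, and the endpoint is fitted in both directions using DMSO as the activity baseline.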

[14] = read-out: Vascular cell adhesion molecule 1 (VCAM1), VCAM1 (gene 7412); test: BSK_4H_VCAM1: BioMAP Diversity Plus: 4H Assay for Vascular cell adhesion molecule 1 (VCAM1) Biomarker Activity (AID 2283033); details: primary human endothelial cells (HUVEC); actives raise or lower the signal
Summary of the method: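 Chemicals are added to primary human umbilical vein endothelial cells. After 24 h, VCAM-1 levels are measured by ELISA. Values come from bidirectional fitting referenced to DMSO.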

[15] = read-out: Interferon-gamma inducible Protein 10 (IP10), CXCL10 (gene 3627); test: BSK_BE3C_IP10: BioMAP Diversity Plus: BE3C Assay for Interferon-gamma inducible Protein 10 (IP10) Biomarker Activity (AID 2283034); details: primary human bronchial epithelial cells; actives raise or lower the signal
Summary of the method: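 IP-10 quantified by ELISA serves as the endpoint. Cells: primary human bronchial epithelium, read 24 h after compound addition. Activity is derived by bidirectional fitting with DMSO as negative control.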

[16] = read-out: Monokine induced gamma interferon (MIG), CXCL9 (gene 4283); test: BSK_BE3C_MIG: BioMAP Diversity Plus: BE3C Assay for Monokine induced gamma interferon (MIG) Biomarker Activity (AID 2283035); details: primary human bronchial epithelial cells; actives raise or lower the signal;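 also: MIG protein measured by ELISA in BE3C cultures after 24 h of dosing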
Summary of the method: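 hu bronchial epithelial 1° cells, 24 h cpd; MIG by ELISA; bidirectional fit, DMSO = baseline.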

[17] = read-out: Transforming growth factor beta 1 (TGFb1), TGFB1 (gene 7040); test: BSK_BE3C_TGFb1: BioMAP Diversity Plus: BE3C Assay for Transforming growth factor beta 1 (TGFb1) Biomarker Activity (AID 2283036;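 also: TGF-b1 protein level measured by ELISA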); details: primary human bronchial epithelial cells; actives raise or lower the signal
Summary of the method: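 Bronchial epithelial primary cells are treated with test chemical, then TGF-b1 is quantified by ELISA after 24 hours. Values derive from bidirectional fitting against DMSO, with cytotoxicity checked by SRB staining in parallel cultures.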

[18] = read-out: Plasminogen activator inhibitor-1 (PAI1), SERPINE1 (gene 5054); test: BSK_BE3C_PAI1: BioMAP Diversity Plus: BE3C Assay for Plasminogen activator inhibitor-1 (PAI1) Biomarker Activity (AID 2283037); details: primary human bronchial epithelial cells; actives raise or lower the signal
Summary of the method: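 Values derive from bidirectional fitting against DMSO baseline of PAI-1 levels, measured by ELISA in human bronchial epithelial cells 24 h after compound addition.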

[19] = read-out: urokinase plasminogen activator (uPA), PLAU (gene 5328); test: BSK_BE3C_uPA: BioMAP Diversity Plus: BE3C Assay for urokinase plasminogen activator (uPA) Biomarker Activity (AID 2283038); details: primary human bronchial epithelial cells; actives raise or lower the signal
Summary of the method: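 Human primary bronchial epithelial cells were exposed to chemical for 24 h, then uPA levels were measured by ELISA. Responses were fitted bidirectionally against DMSO as negative control and baseline. Parallel SRB staining of total protein gauged overt cytotoxicity.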

[20] = read-out: Urokinase-type plasminogen activator receptor (uPAR), PLAUR (gene 5329); test: BSK_BE3C_uPAR: BioMAP Diversity Plus: BE3C Assay for Urokinase-type plasminogen activator receptor (uPAR) Biomarker Activity (AID 2283039); details: primary human bronchial epithelial cells; actives raise or lower the signal;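 also: cells exposed to compound for one day before measurement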
Summary of the method: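 Steps: dose human primary bronchial epithelial cells, incubate 24 h, measure uPAR by ELISA, then fit gain- or loss-of-signal response bidirectionally relative to DMSO.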

Measured: AC50

Sequence of human Vitamin D Receptor (VDR), VDR (gene 7421) (P11473 whole entry, looked up, the tested form may be a part): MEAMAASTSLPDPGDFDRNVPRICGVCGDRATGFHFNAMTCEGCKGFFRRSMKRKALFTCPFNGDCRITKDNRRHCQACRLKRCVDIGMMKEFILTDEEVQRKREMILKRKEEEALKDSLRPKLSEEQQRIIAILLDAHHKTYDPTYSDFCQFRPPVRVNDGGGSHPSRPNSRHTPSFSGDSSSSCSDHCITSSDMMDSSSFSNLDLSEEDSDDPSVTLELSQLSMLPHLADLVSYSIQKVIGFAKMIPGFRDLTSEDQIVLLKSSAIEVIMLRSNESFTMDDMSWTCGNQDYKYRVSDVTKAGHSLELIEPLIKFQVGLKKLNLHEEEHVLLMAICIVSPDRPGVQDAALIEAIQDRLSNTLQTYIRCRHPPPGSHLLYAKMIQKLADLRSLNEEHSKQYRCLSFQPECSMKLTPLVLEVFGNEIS

Cc1ccc([N+](=O)[O-])cc1C
inactive: all assays above

CCNc1nc(Cl)nc(NC(C)(C)C)n1
not listed: [16]
inactive: all other assays above

CCOc1ccc(C(C)(C)COCc2cccc(Oc3ccccc3)c2)cc1
inactive: all assays above

CCN(CC)c1ccccc1
inactive: all assays above

CCCCC(CC)COC(=O)c1c(Br)c(Br)c(Br)c(Br)c1C(=O)OCC(CC)CCCC (stereo not drawn)
inactive: all assays above

CN(C)C(=O)Cl
inactive: all assays above

CCOP(=S)(OCC)SCSc1ccc(Cl)cc1
active: [7] 12.6 µM | [14] 6.58 µM
not listed: [3]
inactive: all other assays above

CC(C)(C)OOC(C)(C)C
not listed: [3]
inactive: all other assays above

COC(=O)C(F)(F)C(F)(F)OC(F)(C(F)(F)F)C(F)(F)OC(F)=C(F)F (stereo not drawn)
active: [5] 1.48 µM and 2.55 µM
not listed: [6] | [17]
inactive: all other assays above

CCOP(=S)(S)OCC
not listed: [3]
inactive: all other assays above

CCOP(=S)(Oc1ccc([N+](=O)[O-])cc1)c1ccccc1 (stereo not drawn)
active: [14] 8.86 µM
not listed: [16]
inactive: all other assays above

O=C(O)C(F)(F)C(F)(F)C(=O)O
not listed: [6] | [16] | [17]
inactive: all other assays above

O=C(O)C(F)(F)OC(F)(F)C(F)(F)OC(F)(F)F
inactive: [1] | [2] | [3] | [4] | [5] | [7] | [8] | [9] | [10] | [11] | [12] | [13] | [14] | [15] | [18] | [19] | [20]
active: [19] 1.42 µM

O=P(Oc1ccccc1)(Oc1ccccc1)Oc1ccccc1
active: [1] 29.4 µM | [4] 30.2 µM | [6] 37.5 µM | [7] 33.2 µM | [8] 28.8 µM | [11] 29.9 µM | [14] 26.8 µM | [15] 26.3 µM | [18] 10.6 µM
not listed: [13]
inactive: all other assays above

O=S1(=O)OCC2C(CO1)C1(Cl)C(Cl)=C(Cl)C2(Cl)C1(Cl)Cl (stereo not drawn)
active: [4] 20 µM | [7] 12.2 µM | [8] 12.3 µM | [11] 9.1 µM | [14] 20 µM
not listed: [3]
inactive: all other assays above

Nc1ccc2ccccc2c1
active: [5] 2.92 µM
not listed: [3]
inactive: all other assays above

c1cc2c3c(cccc3c1)CC2
not listed: [3]
inactive: all other assays above

CC(C)(C)c1ccc(O)cc1
not listed: [3] | [16]
inactive: all other assays above

CC(Cc1ccc(OCC(=O)O)cc1)NCC(O)c1csc(C(F)(F)F)n1 (stereo not drawn)
not listed: [3]
inactive: all other assays above

O=C(O)C1C(C(=O)O)C2(Cl)C(Cl)=C(Cl)C1(Cl)C2(Cl)Cl (stereo not drawn)
not listed: [3]
inactive: all other assays above

O=[N+]([O-])c1ccc(Cl)c(Cl)c1
not listed: [3] | [16] | [20]
inactive: all other assays above

CCC(C)(C)c1ccc(O)cc1
not listed: [3]
inactive: all other assays above

O=C(O)C(F)(F)OC(F)(F)C(F)(F)OC(F)(F)C(=O)O
not listed: [6] | [17]
inactive: all other assays above

CCCCc1ccccc1
not listed: [3]
inactive: all other assays above

NC(=O)C(F)(F)C(F)(F)F
not listed: [6] | [16] | [17]
inactive: all other assays above

Cc1ccc(N)cc1N
not listed: [3]
inactive: all other assays above

c1ccc2c(c1)sc1ccccc12
not listed: [16]
inactive: all other assays above
